Source: PubChem (several laboratories)
PTK2B oligo ant – Pyk2 (human) oligomerization antagonism; Q293 cells, Pyk2 FERM NanoBiT luminescence; hits give low values; z-score (the deposit names both 25 µM and 10 µM); hit rate 0.83% among 99,000;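 active = Z-score of -3 or lower, scaled per plate to the spread of control and sample wells; inactive = z-score above -3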;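 note: negative z-score means lost luminescence so less FERM oligomerization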
Target sequence (Q14289 whole entry, looked up): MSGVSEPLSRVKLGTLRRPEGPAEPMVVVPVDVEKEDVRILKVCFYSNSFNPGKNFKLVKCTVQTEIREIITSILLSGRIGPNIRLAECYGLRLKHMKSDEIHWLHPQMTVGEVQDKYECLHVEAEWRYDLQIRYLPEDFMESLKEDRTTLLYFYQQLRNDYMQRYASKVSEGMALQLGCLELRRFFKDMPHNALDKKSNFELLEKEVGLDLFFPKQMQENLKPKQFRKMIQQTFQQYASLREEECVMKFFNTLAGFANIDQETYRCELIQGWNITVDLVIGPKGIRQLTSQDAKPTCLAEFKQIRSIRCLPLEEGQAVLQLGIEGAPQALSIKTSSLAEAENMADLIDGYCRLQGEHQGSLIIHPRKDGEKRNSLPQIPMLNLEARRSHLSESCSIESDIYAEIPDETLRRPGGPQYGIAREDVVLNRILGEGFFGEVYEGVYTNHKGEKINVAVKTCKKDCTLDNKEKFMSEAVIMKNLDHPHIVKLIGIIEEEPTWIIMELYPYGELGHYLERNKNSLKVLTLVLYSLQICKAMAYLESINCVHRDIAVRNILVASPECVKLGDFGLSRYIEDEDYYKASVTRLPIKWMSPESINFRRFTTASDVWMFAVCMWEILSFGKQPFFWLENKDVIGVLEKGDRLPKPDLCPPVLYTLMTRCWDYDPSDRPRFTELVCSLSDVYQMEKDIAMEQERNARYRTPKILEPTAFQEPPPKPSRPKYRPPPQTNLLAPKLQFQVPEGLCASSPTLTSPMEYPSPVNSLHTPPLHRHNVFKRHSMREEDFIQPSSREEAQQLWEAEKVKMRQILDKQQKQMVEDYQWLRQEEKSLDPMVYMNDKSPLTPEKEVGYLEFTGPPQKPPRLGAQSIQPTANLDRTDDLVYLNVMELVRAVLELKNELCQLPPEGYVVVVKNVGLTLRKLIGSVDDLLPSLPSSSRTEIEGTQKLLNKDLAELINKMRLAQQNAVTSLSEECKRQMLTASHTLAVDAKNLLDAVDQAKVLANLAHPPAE
Mac1 fbg inh – inhibitors of human CD11b/CD18 binding to fibrinogen; K562 CD11b/CD18 adhesion to fibrinogen, ATPlite luminescence; Mn2+ added to activate the integrin; hit rate 0.54% among 93,000; AID 1497; inhibition, % at 10 µM;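 active = primary inhibition of 50% or more at 10 µM, then 40% or more on retest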
Cav32 inh – inhibitors of human Cav3.2 T-type calcium channel; Cav3.2-expressing cells, Fluo-4 calcium fluorescence FDSS; hits give low values; B-score at 10 µM; hit rate 4% among 100,000; AID 449739;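 active = single-dose well whose peak fluorescence ratio is a statistical outlier from its plate by either plate-standardised score or position-corrected B-score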
Ec RNAP inh – blocks E. coli RNA polymerase transcription | P0A8V2 | fluorescence transcription assay | inhibition, %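 (tested at 10 µM)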 | hit rate 0.2% among 62,000 | AID 559; in the data active = inhibition above about 20%
Mac1 fbg enh – increases human CD11b/CD18 adhesion to fibrinogen. P05107+P11215. K562 CD11b/CD18 adhesion to fibrinogen, ATPlite luminescence. activation, % at 10 µM. hit rate 0.07% among 93,000;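 active = 10 µM primary screen giving 50% or more activity, confirmed by 40% or more on retest at that dose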
A number is an active result; i = inactive; nt = not tested or not shown. The list is not random: actives were taken first. Their share in the collection is about 4.2%.

SMILES | PTK2B oligo ant | Mac1 fbg inh | Cav32 inh | Ec RNAP inh | Mac1 fbg enh
O=C(COc1ccc(S(=O)(=O)N2CCOCC2)cc1)Nc1ccc2c(c1)OCCO2 | i | i | i | i | i
COC(=O)C1=C(Nc2ccc(C)cc2)C=C(C)C(C(=O)OC)C1c1cccc(OC)c1 (configuration not stated) | i | nt | -3.9 | nt | nt
COc1cc(/C=C/C(=O)c2c(O)ccc3c(C)cc(=O)oc23)ccc1O | -3 | i | nt | nt | i
Cc1nn(Cc2ccccc2)c(Cl)c1C(=O)OCc1nnc(-c2ccc(Cl)cc2)o1 | i | i | -7.3 | i | i
COc1ccccc1-c1coc2cc(OC(=O)/C=C/c3ccccc3)ccc2c1=O | nt | i | nt | nt | i
CCOc1ccc(C(Nc2ccc(C)cc2)P2(=O)OCCC(C)O2)cc1 (configuration not stated) | i | i | i | nt | i
CCOC(=O)c1c(-c2ccccc2)nnn1-c1nc(OCC)nc(N2CCCCC2)n1 | i | i | -7.6 | i | i
CCOC(=O)C1CCCN(C(=O)c2cc3c(-c4cccc(OC)c4)nn(C)c3s2)C1 (configuration not stated) | i | i | -4.2 | i | i
CSc1cccc(NC(=O)Nc2ccccc2)c1 | i | i | i | nt | i
Cc1ccc(CNS(=O)(=O)/C=C/c2ccc3c(c2)OCO3)cc1 | i | i | i | nt | i
O=C(c1ccco1)N(Cc1ccc([N+](=O)[O-])cc1)c1ccc(Cl)cc1 | i | nt | -6.9 | nt | nt
O=C(CN(c1ccc(F)cc1)S(=O)(=O)c1ccccc1)NCCSC1CCCCC1 | nt | i | nt | nt | i
CCc1ccc(N/C(SCc2ccccc2C)=C(/C#N)C(=O)NCc2ccco2)cc1 | i | nt | -5.4 | nt | nt
CCCCN(CCCC)S(=O)(=O)c1ccc(N2CCCC2=O)c([N+](=O)[O-])c1 | i | nt | i | nt | nt
CCOC(=O)c1cnn(-c2ccccn2)c1N | i | i | i | i | i
O=C(Nc1cccc(F)c1)N(Cc1ccc(Cl)cc1)CC(O)C(F)(F)F (configuration not stated) | i | i | -7.2 | nt | i
COc1ccc(Cn2c(SC)nc3ccccc32)cc1[N+](=O)[O-] | i | i | i | nt | i
CCCCOc1ccc(C(=O)N/C(=C\c2ccc(OC)cc2)C(=O)OCc2ccco2)cc1 | i | i | -8.6 | nt | i
Cc1ccccc1N(CC(=O)N/N=C/c1cc(C)n(-c2ccccc2C)c1C)S(C)(=O)=O | i | i | -9.8 | nt | i
COn1c(-c2ccccc2)nc2ccc(Cl)cc21 | i | i | nt | nt | i
COc1ccc(C(=O)CSc2nnc(CNc3nc(-c4ccccc4)cs3)n2C)cc1 | i | i | -5.7 | i | i
O=C(NCc1ccccc1)C(c1ccccc1)N(Cc1ccc2c(c1)OCO2)C(=O)Cc1cccs1 (configuration not stated) | i | nt | -1.9 | nt | nt
COc1ccc(NC(=O)CSc2nc3ccccc3c(=O)n2CCNC(C)=O)c(OC)c1 | i | i | i | i | i
Cc1cc(C)cc(C(=O)NC(CC(N)=O)c2ccc(NC3CCCCC3)c([N+](=O)[O-])c2)c1 (configuration not stated) | nt | nt | i | nt | nt
COC(=O)C1=C(C(=O)OC)[C@@H]2N(Cc3ccccc3)c3ccccc3[C@@]23C[C@@H](C(=O)OC)N(C(=O)COCc2ccccc2)C3=N1 | nt | nt | i | nt | nt
SMILES | PTK2B oligo ant | Mac1 fbg inh | Cav32 inh | Ec RNAP inh | Mac1 fbg enh
CC(C)(C)C(=O)NCCc1nc(-c2ccccc2)no1 | nt | nt | i | nt | nt
O=C(OCc1nnc(-c2ccccc2)o1)c1ccco1 | i | i | i | i | i
Cc1ccc(C)c(NS(=O)(=O)c2cc(C(=O)NCCSC3CCCCC3)ccc2C)c1 | i | nt | -4.5 | nt | nt
c1ccc(Cn2nnc(CNc3ccccc3)c2-c2c(CNc3ccccc3)nnn2Cc2ccccc2)cc1 | nt | nt | i | nt | nt
CN(C)S(=O)(=O)c1cccc(C(=O)N(Cc2ccc(F)cc2)Cc2ccco2)c1 | i | i | -4.5 | i | i
COc1ccc(CCNC(=O)COC(=O)c2ccc(Br)o2)cc1OC | i | i | i | nt | i
CCCCc1c(O)nc(N2CCN(Cc3ccccc3)CC2)[nH]c1=O | i | i | i | 43 | i
Cc1nn(Cc2ccc(Cl)cc2Cl)c(C)c1NC(=O)NC12CC3CC(CC(C3)C1)C2 | i | i | -4.2 | nt | i
CC(C)C[C@H](NC(=O)c1nc[nH]c1C(=O)N1CCc2ccccc2C1)C(=O)OC(C)(C)C | nt | nt | i | nt | nt
Cc1nc2c(ccc3nc(NC(=O)c4ccc5c(c4)OCCO5)sc32)s1 | i | 67 | i | i | i
Cc1ccccc1NS(=O)(=O)c1cc(C(=O)NCCSC2CCCCC2)ccc1C | i | i | -4.4 | nt | i
O=C1CC(SCc2nc3ccccc3[nH]2)C(=O)N1c1ccc(Cl)cc1 (configuration not stated) | i | i | -4.9 | nt | i
N#Cc1c(-c2ccco2)nc(SCc2ccc(F)cc2)[nH]c1=O | i | i | -4.5 | i | i
Cc1ccc(C(c2sc3nc(C)nn3c2O)N2CCN(c3ccccc3F)CC2)cc1 (configuration not stated) | i | i | -5.5 | i | i
CC(C)CCSc1nc(N2CCOCC2)c2c(c1C#N)CC(C)(C)OC2 | i | i | -3.8 | i | i
CCOC(=O)C(C(=O)Nc1ccc(C)cc1)C1CCCCC1 (configuration not stated) | i | i | i | nt | i
O=C1CC(SCCc2nc3ccccc3[nH]2)C(=O)N1c1ccc(Cl)cc1 (configuration not stated) | i | i | -6.5 | nt | i
COc1cccc(Cn2nnc(C(=O)NCc3ccc(F)cc3)c2N)c1 | nt | i | i | i | i
O=C(/C=C/c1ccccc1[N+](=O)[O-])NCc1cccnc1 | nt | i | nt | nt | i
O=C(C1CCCN(S(=O)(=O)c2ccccc2[N+](=O)[O-])C1)N1CCCC1 (configuration not stated) | nt | i | nt | nt | i
Cc1onc(-c2ccccc2Cl)c1C(=O)N/N=C(\N)COc1ccc(Cl)cc1 | i | i | nt | nt | i
O=C(NCC1CC1)c1onc(CSc2ccncc2)c1C(=O)NCC1CC1 | nt | nt | i | nt | nt
Cc1ccc2c(CC(=O)Nc3nc(C)cs3)coc2c1 | i | i | -6.8 | i | i
CCN1CCN(C(C(=O)NC2CCCCC2)c2ccc(Cl)cc2)CC1 (configuration not stated) | i | i | i | nt | i
Cc1cc(C)c2nc(SC(C)C#N)cc(C)c2c1 (configuration not stated) | i | i | i | nt | i
SMILES | PTK2B oligo ant | Mac1 fbg inh | Cav32 inh | Ec RNAP inh | Mac1 fbg enh
O=C(NC(Cc1ccccc1)C(=O)O)/C(=C/c1ccc(F)cc1)NC(=O)c1ccccc1 (configuration not stated) | nt | i | nt | nt | i
CCOc1cccc(NC(=O)C2CC(=O)N(C)C(=Nc3cccc(F)c3)S2)c1 (configuration not stated) | i | i | -4.7 | i | i
Cc1ccc(/C=C/C(=O)c2ccc(C)cc2)cc1 | i | nt | i | nt | nt
CC(=O)N1c2ccccc2C(C)(C)C2CCC(C)CC21 (configuration not stated) | i | nt | -4.6 | nt | nt
O=C(Nc1cc2c3c(c1)C1CCCC1CN3CC1CCCC21)c1ccccc1 (configuration not stated) | i | i | i | nt | i
COc1ccc(C2c3c(ccc4ccccc34)Oc3ncn4nc(Cc5ccc(OC)c(OC)c5)nc4c32)cc1 (configuration not stated) | nt | i | nt | nt | i
CC(C)(C)c1ccc(Cn2ccc(-c3ccc4c(c3)OCO4)n2)cc1 | i | nt | i | nt | nt
CSc1cccc(NC(=O)/C=C/c2ccccc2)c1 | i | nt | -6.3 | nt | nt
Cc1ccc(N(Cc2ccco2)C(=O)c2cccc(S(=O)(=O)N(C)C)c2)cc1 | i | i | -4.3 | i | i
